# Measured values from PubChem BioAssay (EPA / NIEHS).
# Records with an inconclusive call do not appear. Active and inactive are the calls of the source. How the source made its calls: active means hit-call score of the fitted dose curve at least 0.9, where 1 is the maximum; inconclusive means response in the unintended direction; inactive means score below 0.9.
# System: not listed separately
# Test: TOX21_p53_BLA_p4_viability: Viability Assessment in the Tox21 HCT-116 p53 Agonism Beta-lactamase Assay, Phase 4 (AID 2283597);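 further: hits lower the luminescence signal meaning cytotoxicity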
# How it was run: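 Luminescent ATP readout (CellTiter-Glo, 30 min, room temperature) in the same wells as the p53 bla ratio. HCT116 cells were treated for 16 h at 37C with DMSO-dissolved compounds.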
SMILES,outcome,AC50
CC(=O)CC(=O)Nc1ccc(S(=O)(=O)O)cc1,inactive,
Cc1ccc(C(C)(C)c2ccc(C)cc2)cc1,inactive,
CCCCOc1ccc(OCCCN2CCOCC2)cc1,inactive,
C=CCCCCCCCCCCC,inactive,
CCCCCCCCCCCCCCCC(=O)O[C@@H]1CC(C)=C(/C=C/C(C)=C/C=C/C(C)=C/C=C/C=C(C)/C=C/C=C(C)/C=C/C2=C(C)C[C@@H](OC(=O)CCCCCCCCCCCCCCC)CC2(C)C)C(C)(C)C1,inactive,
CCOC(=O)[C@H](CCc1ccccc1)N[C@@H](C)C(=O)N1Cc2cc(OC)c(OC)cc2C[C@H]1C(=O)O,inactive,
Cc1ccc(N)nc1,inactive,
CCCCOC(=O)C(=O)OCCCC,inactive,
CCCCNC(=O)NCCCC,inactive,
N[C@H]1CN(c2c(F)cc3c(=O)c(C(=O)O)cn(C4C[C@H]4F)c3c2Cl)CC12CC2 (stereo not given in full),inactive,
CN1CCCC(CC2c3ccccc3Sc3ccccc32)C1 (stereo not given),inactive,
CC(C)Cc1ccc([C@H](C)C(=O)O)cc1,inactive,
C=C1C(=O)O[C@H]2[C@H]1CC/C(C)=C/CC[C@@]1(C)O[C@@H]21,,36.9 µM (active)
CC(CC(=O)O)CC(C)(C)C (stereo not given),inactive,
CCc1ccc(Br)cc1,inactive,
CC(C)(CCl)c1ccccc1,inactive,
O=C(Cn1c(=O)sc2ccc(Cl)cc21)N1CCN(CCO)CC1,inactive,
CCC=C1OC(=O)c2ccccc21,inactive,
O=C1N=C2SCCN2C(=O)C1Cc1ccc(Cl)cc1 (stereo not given),inactive,
CS(=O)(=O)O,inactive,
COc1cc2c(cc1OC)C(C(C(=O)N(CCc1ccc(OC)c(OC)c1OC)CCc1ccc(OC)c(OC)c1OC)c1ccccc1)=NCC2 (stereo not given),inactive,
Cc1cc([N+](=O)[O-])ccc1N,inactive,
COc1ccc(CC2c3cc(OC)c(OC)cc3CC[N+]2(C)CCC(=O)OCCCCCOC(=O)CC[N+]2(C)CCc3cc(OC)c(OC)cc3C2Cc2ccc(OC)c(OC)c2)cc1OC (stereo not given),inactive,
O=C(O)c1ccc(NC(=O)[C@H](Cc2ccc(O)cc2)NC(=O)c2ccccc2)cc1,inactive,
C/C=C(/CC[C@@H](C)[C@H]1CC[C@H]2C3=CC[C@H]4[C@H](C)[C@@H](O)CC[C@]4(C)[C@H]3CC[C@]12C)C(C)C,inactive,
Oc1ccc(CCNCCCCCCNCCc2ccccc2)cc1O,inactive,

# Target: Cellular tumor antigen p53 (Homo sapiens) (UniProt P04637)
# Sequence (P04637 whole entry, looked up): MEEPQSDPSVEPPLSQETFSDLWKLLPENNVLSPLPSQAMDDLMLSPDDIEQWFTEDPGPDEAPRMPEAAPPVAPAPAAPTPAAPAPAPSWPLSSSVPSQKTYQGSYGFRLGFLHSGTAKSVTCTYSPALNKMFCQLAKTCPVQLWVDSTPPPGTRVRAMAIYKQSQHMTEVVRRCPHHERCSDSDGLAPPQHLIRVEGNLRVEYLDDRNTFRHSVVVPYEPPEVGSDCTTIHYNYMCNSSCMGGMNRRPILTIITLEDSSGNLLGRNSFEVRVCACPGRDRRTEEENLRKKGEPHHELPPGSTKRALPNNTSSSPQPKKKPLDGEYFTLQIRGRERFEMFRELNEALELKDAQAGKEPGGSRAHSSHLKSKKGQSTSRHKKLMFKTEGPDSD
# Test: TOX21_p53_BLA_p5_ratio: Tox21 HCT-116 p53 Agonism Beta-lactamase Assay, Ratio, Phase 5 (AID 2283599)
# How it was run: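 HCT-116 p53-bla cells (4000/well) plated 5 h, dosed with compound (217-fold DMSO dilution) for 16 h at 37 C; CCF4-AM substrate 2 h at room temperature. Activity is the 460/530 nm emission ratio (405 nm excitation), fitted in gain-of-signal direction versus DMSO.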
row,SMILES,outcome
1,CC(=O)CC(=O)Nc1ccc(S(=O)(=O)O)cc1,inactive
2,C=CCCCCCCCCCCC,inactive
3,Cc1ccc(N)nc1,inactive
4,CCCCOC(=O)C(=O)OCCCC,inactive
5,CCCCNC(=O)NCCCC,inactive
6,CC1=C(/C=C/C(C)=C/C=C/C(C)=C/C=C/C=C(C)/C=C/C=C(C)/C=C/C2=C(C)C(=O)CCC2(C)C)C(C)(C)CCC1=O,inactive
7,CC(C)(CCl)c1ccccc1,inactive
8,CC(=O)c1cnccn1,inactive
9,CCC=C1OC(=O)c2ccccc21,inactive
10,CCNS(=O)(=O)c1ccc(C)cc1,inactive
11,COC(=O)c1cc(C(=O)OC)cc(S(=O)(=O)O)c1,inactive
12,CS(=O)(=O)O,inactive
13,COc1cc2c(cc1OC)C(C(C(=O)N(CCc1ccc(OC)c(OC)c1OC)CCc1ccc(OC)c(OC)c1OC)c1ccccc1)=NCC2 (stereo not given),inactive
14,NCCCC(O)(P(=O)(O)O)P(=O)(O)O,inactive
15,Cc1cc([N+](=O)[O-])ccc1N,inactive
16,O=c1oc2c(O)c(O)cc3c(=O)oc4c(O)c(O)cc1c4c23,inactive
17,Cn1cnc2ncnc(N)c21,inactive
18,CO[C@H]1O[C@@H]2O[C@@]3(C)CC[C@H]4[C@H](C)CC[C@@H]([C@H]1C)[C@@]24OO3,inactive
19,O=S(=O)(O)c1cccc(S(=O)(=O)O)c1,inactive
20,c1ccc2c(c1)ccc1c3ccccc3ccc21,inactive

# System: not listed separately
# Test: TOX21_p53_BLA_p5_viability: Viability Assessment in the Tox21 HCT-116 p53 Agonism Beta-lactamase Assay, Phase 5 (AID 2283600)
# How it was run: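 Seeded cells (4000/well) settle 5 h before compound addition. Plates then incubate 16 h at 37C, receive FRET substrate for 2 h, and finally CellTiter-Glo, with luminescence measured after a 30 min room-temperature incubation.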
row,SMILES,outcome
1,Cc1ccccc1C(=O)Nc1ccc(C(=O)N2CCCC(O)c3cc(Cl)ccc32)c(C)c1 (stereo not given),inactive
2,COc1cc(C[C@@H]2NCCc3cc(O)c(O)cc32)cc(OC)c1OC,inactive
3,CCCCOc1ccc(OCCCN2CCOCC2)cc1,inactive
4,CCOC(=O)[C@H](CCc1ccccc1)N[C@@H](C)C(=O)N1Cc2cc(OC)c(OC)cc2C[C@H]1C(=O)O,inactive
5,CCCCOC(=O)C(=O)OCCCC,inactive
6,CCCCNC(=O)NCCCC,inactive
7,N[C@H]1CN(c2c(F)cc3c(=O)c(C(=O)O)cn(C4C[C@H]4F)c3c2Cl)CC12CC2 (stereo not given in full),inactive
8,CN1CCCC(CC2c3ccccc3Sc3ccccc32)C1 (stereo not given),inactive
9,CC(C)Cc1ccc([C@H](C)C(=O)O)cc1,inactive
10,C=C1C(=O)O[C@H]2[C@H]1CC/C(C)=C/CC[C@@]1(C)O[C@@H]21,inactive
11,CC(CC(=O)O)CC(C)(C)C (stereo not given),inactive
12,CC(C)(CCl)c1ccccc1,inactive
13,O=C(Cn1c(=O)sc2ccc(Cl)cc21)N1CCN(CCO)CC1,inactive
14,CCC=C1OC(=O)c2ccccc21,inactive
15,CCNS(=O)(=O)c1ccc(C)cc1,inactive
16,O=C1N=C2SCCN2C(=O)C1Cc1ccc(Cl)cc1 (stereo not given),inactive
17,COc1cc2c(cc1OC)C(C(C(=O)N(CCc1ccc(OC)c(OC)c1OC)CCc1ccc(OC)c(OC)c1OC)c1ccccc1)=NCC2 (stereo not given),inactive
18,NCCCC(O)(P(=O)(O)O)P(=O)(O)O,inactive
19,Cn1cnc2ncnc(N)c21,inactive
20,CO[C@H]1O[C@@H]2O[C@@]3(C)CC[C@H]4[C@H](C)CC[C@@H]([C@H]1C)[C@@]24OO3,inactive
21,O=S(=O)(O)c1cccc(S(=O)(=O)O)c1,inactive
22,O=C(O)c1ccc(NC(=O)[C@H](Cc2ccc(O)cc2)NC(=O)c2ccccc2)cc1,inactive
23,C/C=C(/CC[C@@H](C)[C@H]1CC[C@H]2C3=CC[C@H]4[C@H](C)[C@@H](O)CC[C@]4(C)[C@H]3CC[C@]12C)C(C)C,inactive
24,Oc1ccc(CCNCCCCCCNCCc2ccccc2)cc1O,inactive
